# Source: paper PMC7862700, “An all-to-all approach to the identification of sequence-specific readers for epigenetic DNA modifications on cytosine”
# How the values were obtained:
# Test in all cases: DAPPL (digital affinity profiling via proximity ligation, sequencing); 10 mM Tris-HCl pH 7.5, 50 mM NaCl, 1 mM DTT, 4% glycerol, room temperature, 30 min; GST-TFs on glutathione beads, 16-mer random dsDNA library, 0.1% formaldehyde crosslink after washing; high values mean tight binding
# Settings in all cases: protein: recombinant; tags: N-terminal GST; dsDNA, one strand shown
# [1] = target: T1, GABPA (Homo sapiens, UniProt Q06546 1-454)
# T1 sequence: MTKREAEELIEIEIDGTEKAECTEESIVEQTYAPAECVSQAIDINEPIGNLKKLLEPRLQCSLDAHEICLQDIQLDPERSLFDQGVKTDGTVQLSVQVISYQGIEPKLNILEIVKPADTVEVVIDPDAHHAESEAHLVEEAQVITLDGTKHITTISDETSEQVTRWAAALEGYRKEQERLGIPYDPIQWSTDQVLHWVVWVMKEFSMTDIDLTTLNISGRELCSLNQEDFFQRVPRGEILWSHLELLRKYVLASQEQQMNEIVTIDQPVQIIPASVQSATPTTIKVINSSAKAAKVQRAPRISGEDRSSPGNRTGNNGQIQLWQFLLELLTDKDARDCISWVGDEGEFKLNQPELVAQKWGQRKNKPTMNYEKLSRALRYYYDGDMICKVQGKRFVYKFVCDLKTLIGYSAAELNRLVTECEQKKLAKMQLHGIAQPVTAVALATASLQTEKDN
# Procedure, shortened: (§1)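 GST fusions of human transcription factors were expressed in yeast and captured with glutathione beads. Once given DNA barcodes and pooled alongside a tag-only sample, they were incubated for 30 min at room temperature with 200 nmole of a random double-stranded 16-mer DNA library in Tris/NaCl/DTT/glycerol buffer, then washed, crosslinked (0.1% formaldehyde), proximity-ligated, PCR-amplified and sequenced on an Illumina NextSeq500. The binding signal of each hexamer is its read frequency for a factor divided by its frequency for the tag-only sample.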
# [2] = target: T2, ERG (Homo sapiens, UniProt P11308 1-479)
# T2 sequence: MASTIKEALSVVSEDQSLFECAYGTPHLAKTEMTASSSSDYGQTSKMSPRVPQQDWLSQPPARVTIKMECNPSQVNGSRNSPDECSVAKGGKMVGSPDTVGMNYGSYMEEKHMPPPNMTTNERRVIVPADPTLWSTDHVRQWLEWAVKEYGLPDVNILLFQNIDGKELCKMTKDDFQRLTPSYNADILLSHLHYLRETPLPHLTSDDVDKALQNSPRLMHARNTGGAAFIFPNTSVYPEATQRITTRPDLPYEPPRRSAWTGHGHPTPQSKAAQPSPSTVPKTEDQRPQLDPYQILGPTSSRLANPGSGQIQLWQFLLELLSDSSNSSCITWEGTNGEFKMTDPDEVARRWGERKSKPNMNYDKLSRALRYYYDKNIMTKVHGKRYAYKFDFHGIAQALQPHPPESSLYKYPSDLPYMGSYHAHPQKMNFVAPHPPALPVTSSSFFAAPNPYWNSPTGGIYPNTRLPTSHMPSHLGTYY
# Procedure, shortened: as §1
# [3] = target: T3, EHF (Homo sapiens, UniProt Q9NZC4 1-300)
# T3 sequence: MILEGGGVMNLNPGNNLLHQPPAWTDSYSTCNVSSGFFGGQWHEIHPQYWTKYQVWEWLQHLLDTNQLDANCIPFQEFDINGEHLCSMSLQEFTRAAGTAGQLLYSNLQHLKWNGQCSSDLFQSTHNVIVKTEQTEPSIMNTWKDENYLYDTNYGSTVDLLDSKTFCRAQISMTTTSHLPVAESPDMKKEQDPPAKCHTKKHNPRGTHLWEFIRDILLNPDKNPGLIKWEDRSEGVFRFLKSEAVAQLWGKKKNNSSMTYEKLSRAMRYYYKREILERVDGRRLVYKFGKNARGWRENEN
# Procedure, shortened: as §1
# [4] = target: SPIB (Homo sapiens, UniProt Q01892 1-262)
# Procedure, shortened: as §1
# [5] = target: T4, ELK3 (Homo sapiens, UniProt P41970 1-407)
# T4 sequence: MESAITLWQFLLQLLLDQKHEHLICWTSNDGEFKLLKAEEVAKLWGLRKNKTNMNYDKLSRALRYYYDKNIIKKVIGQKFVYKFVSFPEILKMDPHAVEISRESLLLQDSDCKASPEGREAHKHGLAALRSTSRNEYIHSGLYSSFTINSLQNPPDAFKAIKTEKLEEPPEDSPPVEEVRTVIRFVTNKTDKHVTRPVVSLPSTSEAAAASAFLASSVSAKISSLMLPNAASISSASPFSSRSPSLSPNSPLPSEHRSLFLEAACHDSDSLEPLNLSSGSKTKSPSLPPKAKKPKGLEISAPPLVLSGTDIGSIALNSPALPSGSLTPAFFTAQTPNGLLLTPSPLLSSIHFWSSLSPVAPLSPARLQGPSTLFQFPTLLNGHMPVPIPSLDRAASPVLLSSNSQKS
# Procedure, shortened: as §1
# [6] = target: T5, SPIC (Homo sapiens, UniProt Q8N5J4 1-248)
# T5 sequence: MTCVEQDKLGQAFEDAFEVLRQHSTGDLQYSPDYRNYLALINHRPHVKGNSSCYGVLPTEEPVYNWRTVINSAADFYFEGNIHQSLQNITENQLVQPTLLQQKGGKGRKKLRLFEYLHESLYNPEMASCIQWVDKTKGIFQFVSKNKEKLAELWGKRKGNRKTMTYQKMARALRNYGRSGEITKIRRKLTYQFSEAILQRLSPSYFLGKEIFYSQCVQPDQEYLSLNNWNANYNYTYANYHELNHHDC
# Procedure, shortened: as §1
# [7] = target: ELF4 (Homo sapiens, UniProt Q99607 1-663)
# Procedure, shortened: as §1
# [8] = target: T6, ELK4 (Homo sapiens, UniProt P28324-2 1-405)
# T6 sequence: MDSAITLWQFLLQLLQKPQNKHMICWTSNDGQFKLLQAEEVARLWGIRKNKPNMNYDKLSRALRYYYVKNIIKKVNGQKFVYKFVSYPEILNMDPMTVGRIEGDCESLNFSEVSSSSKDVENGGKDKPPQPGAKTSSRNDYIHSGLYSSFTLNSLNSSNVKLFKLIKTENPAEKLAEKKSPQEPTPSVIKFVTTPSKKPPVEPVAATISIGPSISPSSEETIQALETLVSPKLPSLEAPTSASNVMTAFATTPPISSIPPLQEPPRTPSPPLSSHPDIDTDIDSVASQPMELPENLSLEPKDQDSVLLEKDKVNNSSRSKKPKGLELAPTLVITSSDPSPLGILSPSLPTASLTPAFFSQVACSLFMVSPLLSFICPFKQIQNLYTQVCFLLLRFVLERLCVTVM
# Procedure, shortened: as §1
# [9] = target: T7, ERF (Homo sapiens, UniProt P50548 1-548)
# T7 sequence: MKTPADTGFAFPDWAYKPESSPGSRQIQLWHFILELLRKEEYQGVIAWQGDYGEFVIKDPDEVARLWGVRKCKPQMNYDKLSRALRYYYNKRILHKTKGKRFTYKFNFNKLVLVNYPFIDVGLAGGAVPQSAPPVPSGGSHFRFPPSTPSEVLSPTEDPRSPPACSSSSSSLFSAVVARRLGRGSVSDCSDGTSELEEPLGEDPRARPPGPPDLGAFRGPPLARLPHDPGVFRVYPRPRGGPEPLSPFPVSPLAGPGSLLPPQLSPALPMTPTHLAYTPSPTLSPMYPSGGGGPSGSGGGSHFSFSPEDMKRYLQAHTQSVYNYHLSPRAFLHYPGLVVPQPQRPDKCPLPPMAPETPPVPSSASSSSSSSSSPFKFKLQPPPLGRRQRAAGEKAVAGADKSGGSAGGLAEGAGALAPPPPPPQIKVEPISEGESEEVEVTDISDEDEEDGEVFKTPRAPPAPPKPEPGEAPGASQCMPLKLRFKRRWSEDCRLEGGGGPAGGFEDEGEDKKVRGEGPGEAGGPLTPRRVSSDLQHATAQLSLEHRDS
# Procedure, shortened: as §1
# [10] = target: T8, ETV3L (Homo sapiens, UniProt Q6ZN32 1-361)
# T8 sequence: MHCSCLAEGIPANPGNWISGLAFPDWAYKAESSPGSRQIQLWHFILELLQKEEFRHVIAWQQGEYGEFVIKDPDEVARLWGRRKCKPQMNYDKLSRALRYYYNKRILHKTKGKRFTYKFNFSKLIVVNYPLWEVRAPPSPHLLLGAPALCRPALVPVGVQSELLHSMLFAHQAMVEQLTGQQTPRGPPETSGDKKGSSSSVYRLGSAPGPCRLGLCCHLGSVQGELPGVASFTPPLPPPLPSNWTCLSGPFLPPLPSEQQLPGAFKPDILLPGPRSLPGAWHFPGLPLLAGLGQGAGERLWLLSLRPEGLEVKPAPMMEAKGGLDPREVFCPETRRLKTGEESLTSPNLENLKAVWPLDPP
# Procedure, shortened: as §1
# [11] = target: T9, ETS2 (Homo sapiens, UniProt P15036 1-469)
# T9 sequence: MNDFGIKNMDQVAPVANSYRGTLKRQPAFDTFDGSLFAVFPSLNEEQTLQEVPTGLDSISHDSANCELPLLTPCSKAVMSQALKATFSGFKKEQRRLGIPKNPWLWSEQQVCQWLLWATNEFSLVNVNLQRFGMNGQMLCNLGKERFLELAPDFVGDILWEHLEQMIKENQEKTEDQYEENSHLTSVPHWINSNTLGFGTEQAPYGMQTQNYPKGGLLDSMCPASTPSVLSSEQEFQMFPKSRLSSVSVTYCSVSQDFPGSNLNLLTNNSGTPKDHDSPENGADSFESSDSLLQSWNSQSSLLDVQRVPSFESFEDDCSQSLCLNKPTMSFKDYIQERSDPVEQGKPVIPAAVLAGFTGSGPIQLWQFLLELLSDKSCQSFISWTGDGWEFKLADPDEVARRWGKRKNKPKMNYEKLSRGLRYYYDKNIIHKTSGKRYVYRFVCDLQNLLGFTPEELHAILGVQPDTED
# Procedure, shortened: as §1
# [12] = target: T10, ETV7 (Homo sapiens, UniProt Q9Y603 1-341)
# T10 sequence: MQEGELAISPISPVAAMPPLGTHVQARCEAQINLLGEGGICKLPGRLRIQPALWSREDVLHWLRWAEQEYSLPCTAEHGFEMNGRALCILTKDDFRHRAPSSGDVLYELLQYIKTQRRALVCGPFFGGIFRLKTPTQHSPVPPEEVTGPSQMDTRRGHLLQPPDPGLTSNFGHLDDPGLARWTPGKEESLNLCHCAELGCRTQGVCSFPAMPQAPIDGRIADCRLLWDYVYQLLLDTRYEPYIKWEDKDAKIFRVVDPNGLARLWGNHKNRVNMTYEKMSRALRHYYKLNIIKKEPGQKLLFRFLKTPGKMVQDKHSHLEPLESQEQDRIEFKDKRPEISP
# Procedure, shortened: as §1
# [13] = target: T11, ETV3 (Homo sapiens, UniProt P41162-2 1-143)
# T11 sequence: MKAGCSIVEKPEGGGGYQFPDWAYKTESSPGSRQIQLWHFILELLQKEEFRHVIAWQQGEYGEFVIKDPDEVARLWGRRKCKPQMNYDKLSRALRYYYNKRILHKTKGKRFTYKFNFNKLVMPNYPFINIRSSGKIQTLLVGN
# Procedure, shortened: as §1
# [14] = target: ETV6 (Homo sapiens, UniProt P41212 1-452)
# Procedure, shortened: as §1
# Sequence of ELF4 (Q99607 whole entry): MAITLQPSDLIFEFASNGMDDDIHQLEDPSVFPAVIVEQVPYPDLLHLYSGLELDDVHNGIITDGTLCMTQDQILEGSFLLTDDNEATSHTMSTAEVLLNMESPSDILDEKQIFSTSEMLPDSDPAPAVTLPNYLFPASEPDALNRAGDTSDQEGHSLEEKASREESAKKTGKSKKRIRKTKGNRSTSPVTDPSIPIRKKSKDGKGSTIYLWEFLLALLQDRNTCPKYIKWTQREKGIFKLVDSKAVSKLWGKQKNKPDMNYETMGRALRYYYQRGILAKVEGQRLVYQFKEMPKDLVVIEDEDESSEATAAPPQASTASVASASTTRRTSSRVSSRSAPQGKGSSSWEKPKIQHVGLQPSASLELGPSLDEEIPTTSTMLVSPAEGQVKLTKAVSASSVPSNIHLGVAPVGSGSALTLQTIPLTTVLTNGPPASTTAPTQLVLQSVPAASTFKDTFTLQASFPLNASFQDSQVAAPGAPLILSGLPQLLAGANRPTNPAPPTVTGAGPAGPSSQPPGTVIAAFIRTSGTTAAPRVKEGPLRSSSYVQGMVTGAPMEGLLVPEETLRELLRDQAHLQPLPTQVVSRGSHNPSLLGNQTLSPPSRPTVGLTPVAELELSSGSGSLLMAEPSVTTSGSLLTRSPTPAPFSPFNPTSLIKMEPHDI
# Sequence of SPIB (Q01892 whole entry): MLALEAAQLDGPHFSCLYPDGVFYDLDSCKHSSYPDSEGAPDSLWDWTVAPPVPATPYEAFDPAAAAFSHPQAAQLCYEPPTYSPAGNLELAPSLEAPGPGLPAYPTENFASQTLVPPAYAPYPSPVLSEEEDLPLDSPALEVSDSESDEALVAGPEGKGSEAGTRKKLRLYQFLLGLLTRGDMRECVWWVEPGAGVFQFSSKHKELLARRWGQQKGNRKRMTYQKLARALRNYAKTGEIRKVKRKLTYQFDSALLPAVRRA
# Sequence of ETV6 (P41212 whole entry): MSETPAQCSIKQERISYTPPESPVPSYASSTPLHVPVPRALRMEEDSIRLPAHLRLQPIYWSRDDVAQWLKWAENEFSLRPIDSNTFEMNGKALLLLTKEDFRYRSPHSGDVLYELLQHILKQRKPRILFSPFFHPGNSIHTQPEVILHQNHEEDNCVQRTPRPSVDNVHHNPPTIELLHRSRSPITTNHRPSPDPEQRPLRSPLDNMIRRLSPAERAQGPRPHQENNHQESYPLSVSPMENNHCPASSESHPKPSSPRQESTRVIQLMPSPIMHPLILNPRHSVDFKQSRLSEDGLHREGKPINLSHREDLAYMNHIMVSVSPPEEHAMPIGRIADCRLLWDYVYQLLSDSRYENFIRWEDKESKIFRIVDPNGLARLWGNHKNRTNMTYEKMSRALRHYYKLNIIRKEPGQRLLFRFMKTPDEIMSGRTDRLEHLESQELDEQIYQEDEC
sequence,measurement,setting,value
CATATG,binding signal,[1],"1.09 fold enrichment (6-mer frequency, TF over GST control)"
same,binding signal,[2],"1.07 fold enrichment (6-mer frequency, TF over GST control)"
same,binding signal,[3],"1.01 fold enrichment (6-mer frequency, TF over GST control)"
same,binding signal,[4],"1.04 fold enrichment (6-mer frequency, TF over GST control)"
same,binding signal,[5],"1.04 fold enrichment (6-mer frequency, TF over GST control)"
same,binding signal,[6],"1.01 fold enrichment (6-mer frequency, TF over GST control)"
same,binding signal,[7],"1.04 fold enrichment (6-mer frequency, TF over GST control)"
same,binding signal,[8],"1.11 fold enrichment (6-mer frequency, TF over GST control)"
same,binding signal,[9],"1.06 fold enrichment (6-mer frequency, TF over GST control)"
same,binding signal,[10],"1.06 fold enrichment (6-mer frequency, TF over GST control)"
same,binding signal,[11],"1.04 fold enrichment (6-mer frequency, TF over GST control)"
same,binding signal,[12],"1.14 fold enrichment (6-mer frequency, TF over GST control)"
same,binding signal,[13],"1.02 fold enrichment (6-mer frequency, TF over GST control)"
same,binding signal,[14],"1.03 fold enrichment (6-mer frequency, TF over GST control)"
